High-throughput results from PubChem.
HT1080NT lethal: qHTS for induction of synthetic lethality in tumor cells producing 2HG: qHTS for the HT-1080-NT fibrosarcoma cell line. HT-1080-NT fibrosarcoma viability, CellTiter-Glo ATP luminescence, 48 h. Potency, µM (top dose mostly 46.1 µM), for inactives: at the highest dose activity, negative = less viability, most hits filed as cytotoxic. 1.6% of 360,000 active. AID 686970, 2013;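 further: NT is the 2HG producing partner of a matched IDH1 knockdown line; 0% = DMSO-treated cells and -100% = media-only wells without cells; nearly all actives have a fitted effect of over 55% in size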
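Fibrosarcoma NT cells, 750 per well in 5% FBS RPMI, were exposed to compound for 48 hours. Viability: CellTiter-Glo luminescence.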
TGFb SMAD3 inh: qHTS for Inhibitors of TGF-b; HepG2 CAGA-GFP TGF-b/SMAD3 reporter, GFP fluorescence, 18 h; TGF-beta stimulated, 500 pg/mL final; Potency, µM (doses to about 46.1 µM), inactives show at the top dose activity, negative = inhibition, actives largely listed as inhibitors; 1.2% of 410,000 active; AID 588855, 2011; further: on the % scale 0 is the no-effect control and ±100 the full control effect; nearly all actives have a fitted effect of over 65% in size
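Read-out: total well GFP (ex488/em500-530) summed from mean per-cell fluorescence. Cells: HEPG2 CAGA-GFP, 1% FBS DMEM, 18 h at 37 degrees C with 500 pg/mL final TGF-beta. Unstimulated wells served as the full-inhibition control; stimulated DMSO wells = 0%.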
DT40 TDP1 no CPT: qHTS for Inhibitors of human tyrosyl-DNA phosphodiesterase 1 (TDP1): qHTS in cells in absence of CPT | DT40 Tdp1-/- hTDP1 cells, no CPT, ATP luminescence, 48 h | Potency, µM (top dose mostly 46.2 µM), for inactives: at the top dose activity change, negative = growth inhibition, most hits filed as inhibitors | 15% of 420,000 active; further: on the % scale 0 is the no-effect control and ±100 the full control effect; nearly all actives have a fitted effect of over 55% in size
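DT40 Tdp1-/-;hTDP1 cells, no CPT (DMSO vehicle only), 400 cells/well; compounds pin-transferred; ≥48 hr, 37 °C; CellTiter-Glo 30 min RT dark, luminescence read.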
DT40 TDP1 CPT: qHTS for Inhibitors of human tyrosyl-DNA phosphodiesterase 1 (TDP1): qHTS in cells in presence of CPT. chicken DT40 Tdp1-/-;hTDP1 cells + 20 nM CPT, ATP luminescence, 48 h. 12% of 420,000 active. AID 686979, 2013. Potency, µM (series often up to 46.2 µM), for inactives: at the highest dose activity change, negative = growth inhibition, usual class: inhibitors; further: on the % scale 0 is the no-effect control and ±100 the full control effect; nearly all actives have a fitted effect of over 55% in size
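Chicken DT40 Tdp1-/- cells stably complemented with human TDP1 were seeded at 400 cells/well in medium containing 20 nM camptothecin, exposed to pin-transferred compounds, and grown at 37 °C for at least 48 hr. Viability was read as ATP luminescence.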
HepG2 tox: qHTS for Inhibitors of TGF-b: Cytotox Counterscreen; HepG2 CAGA-GFP viability, ATP luminescence, 18 h; Potency, µM (series often up to 46.1 µM), inactives show at the top dose activity change, negative = cytotoxicity, hits mostly cytotoxic; 0.76% of 410,000 active; AID 588856, 2011
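HepG2 CAGA-GFP cells (1000/well, DMEM with 1% FBS) received compound, then TGF-beta at 500 pg/mL final, and were incubated 18 hours at 37 degrees C. Viability was read by CellTiter-Glo luminescence. Media-only wells were set as complete cell-killing and DMSO as no toxicity.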
HT1080 IDH1KD tx: qHTS for induction of synthetic lethality in tumor cells producing 2HG: qHTS for the HT-1080-IDH1KD cell line | HT-1080 IDH1 knockdown viability, ATP luminescence, 48 h | Potency, µM (series often up to 46.1 µM), inactives show at the highest dose activity, negative = toxicity, hits mostly cytotoxic | 2% of 360,000 active | AID 686971, 2013;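 further: 0% = DMSO wells and -100% = cell-free medium wells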
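% activity derives from luminescence (CellTiter-Glo), normalised to DMSO and no-cell wells. HT-1080-IDH1KD cells, 750/well, had 48 h compound exposure at 37 °C.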
* marks the source's active call; other numbers are inactive results; ? = inconclusive; . = not tested or not shown. Compounds with a hit are over-represented: about 17% of the library has one in this group of screens. The call rests on the fitted dose curve; in most records, active means well fitted curve in the direction sought with a large enough effect; inconclusive means small, poorly fitted or top-dose-only effect, or another doubt; inactive means no such curve, though single readings can be large; an effect the other way counts as inactive or inconclusive. Potency means the concentration at half of the fitted maximal effect.

SMILES | HT1080NT lethal | TGFb SMAD3 inh | DT40 TDP1 no CPT | DT40 TDP1 CPT | HepG2 tox | HT1080 IDH1KD tx
CN(C)c1ccc(-c2ccnc3c2CC(C)(C(=O)NCCC(F)(F)F)O3)cc1 (stereo unspecified) | -22.9% | -5.0% | 5.8µM* | 7.31µM* | -15.1% | -13.4%
COCC(=O)Nc1cc(C(=O)NC2C3CC4CC2CC(O)(C4)C3)cc2nc(-c3ccccc3)n(C)c12 (stereo unspecified) | . | . | -5.1% | -1.0% | . | .
COc1cc(C(=O)NC2CCN(CC(=O)Nc3cccc(C)c3C)CC2)cc(OC)c1OC | -12.7% | 2.6% | ? | 18.4µM* | 1.4% | 2.0%
COc1cccc(N2CCN(C(=O)c3ccc(C)c(NC(=O)c4nsc5ccccc45)c3)CC2)c1 | . | -0.1% | 18.4µM* | ? | -5.8% | .
Clc1ccc2ccc3cccnc3c2n1 | -0.8% | -29.6% | ? | ? | -48.7% | 3.5%
Cn1c(=O)c2c(nc(NCc3ccc4c(c3)OCO4)n2Cc2ccc(F)cc2)n(C)c1=O | ? | ? | 6.51µM* | 9.2µM* | -20.8% | ?
Cc1ccccc1Oc1nc2ccccn2c(=O)c1/C=C(\C#N)C(=O)Nc1c(C)n(C)n(-c2ccccc2)c1=O | -12.2% | -16.8% | ? | ? | 10.0% | -18.2%
CC1(C2CC2)NC(=O)N(CC(=O)Nc2ccc(Cl)c([N+](=O)[O-])c2)C1=O (stereo unspecified) | -7.1% | 0.8% | -5.0% | -9.9% | -22.2% | -7.2%
O=C(Nc1cccc(Cl)c1)c1csc([C@@H]2C[C@H](O)[C@@H](CO)O2)n1 | 14.6% | -3.9% | -10.9% | -21.5% | 5.9% | 0.0%
COCCN(Cc1ccccc1)C(=O)c1cccc(S(=O)(=O)N(C)c2c(C)n(C)n(-c3ccccc3)c2=O)c1 | 4.9% | ? | -23.5% | ? | 0.0% | 0.1%
CCN(c1ccccc1)S(=O)(=O)c1ccc(Cl)c(NC(=O)Nc2ccc(Cl)cc2C#N)c1 | -26.6% | ? | 16.4µM* | 16.4µM* | -18.9% | -34.3%
CCOc1cc(C(=S)N2CCOCC2)ccc1OS(=O)(=O)c1ccc(NC(C)=O)cc1 | -2.3% | -8.2% | 16.4µM* | 10.3µM* | -15.5% | -1.5%
Cc1c(Cl)c([N+](=O)[O-])nn1CCCC(=O)N1CCN(c2ccccc2)CC1 | 3.7% | -1.0% | -16.1% | 14.6µM* | -11.1% | 3.7%
Cc1cccc(-n2ncc(C(=O)N3CCN(C(=O)c4ccco4)CC3)c2C2CCN(C(=O)OC(C)(C)C)CC2)c1 | . | 0.0% | ? | ? | -45.2% | .
Cc1ccc(SCc2[nH]nc3c2C(c2ccc(C)o2)C(C#N)=C(N)O3)cc1 (stereo unspecified) | -17.4% | ? | 16.4µM* | 16.4µM* | -69.4% | ?
CNc1nc(Nc2ccc(C(=O)OC)cc2)c2sccc2n1 | -10.7% | -11.2% | 14.6µM* | 13µM* | -27.3% | ?
COc1cc(OC)cc(C(=O)N[C@H](C(=O)Nc2ccc3c(c2)OCO3)C(C)C)c1 | -5.1% | 6.4% | -26.3% | 3.5% | -8.4% | -7.8%
Cc1ccccc1NC(=O)NC(N)=O | -3.2% | -24.0% | 7.1% | -3.2% | -11.7% | 0.9%
Cc1ccc(NC(=O)CS(=O)CC(=O)N(C(C)C(=O)NC2CCCCC2)C(C)(C)C)cc1 (stereo unspecified) | 0.8% | 16.3% | -13.0% | 1.0% | 25.8% | -0.1%
COc1ccc(-n2cc(CNCCCN3CCCC3=O)c(-c3ccccc3Cl)n2)cc1 | 2.1% | ? | 16.4µM* | 16.4µM* | -32.3% | 5.5%
Cc1cccc(NC(=O)CCc2nnc3ccc(NCc4ccco4)nn23)n1 | 0.3% | 0.2% | -3.4% | 1.3% | -1.7% | -5.7%
CCOc1ccccc1N(CC(=O)N1CCCCCC1)S(=O)(=O)c1ccc(C)cc1 | -2.3% | -1.4% | ? | 23.1µM* | -28.6% | -7.0%
O=[N+]([O-])c1ccccc1CN1CCN(Cc2c[nH]c3ccccc23)CC1 | -2.8% | ? | 3.66µM* | 2.91µM* | -51.5% | -25.9%
COc1cc(-c2nc(S(=O)(=O)c3ccc(Cl)cc3)c(N3CCOCC3)o2)cc(OC)c1OC | 21.1% | 5.3% | 16.4µM* | ? | 0.0% | -21.8%
Cc1ccnc(NC(=O)c2ccccc2NC(=O)c2ccc(Cl)cc2Cl)c1 | 2.91µM* | ? | 1.84µM* | 3.66µM* | -0.8% | 4.61µM*
SMILES | HT1080NT lethal | TGFb SMAD3 inh | DT40 TDP1 no CPT | DT40 TDP1 CPT | HepG2 tox | HT1080 IDH1KD tx
Oc1ccc(Nc2ncnc3c2oc2ccccc23)cc1 | -17.1% | ? | 14.6µM* | ? | -23.5% | -21.2%
N#C/C(=C/c1ccc(O)cc1)c1nc(-c2ccc(-c3ccccc3)cc2)cs1 | . | 17.5% | ? | ? | -9.7% | .
COc1ccc(CC(=O)Oc2ccc(Br)cc2F)cc1S(=O)(=O)N1CCOCC1 | 0.8% | ? | -8.0% | 17.7% | -1.5% | 15.6%
CN(c1cccc(NC(=O)CN(c2ccc(F)cc2)S(C)(=O)=O)c1)S(C)(=O)=O | -1.6% | 4.8% | -0.6% | 1.1% | -9.2% | 10.7%
CCCCN(C(=O)CSc1cc(C)c2ccc(OC)cc2n1)c1c(N)n(Cc2ccccc2)c(=O)[nH]c1=O | -8.8% | -22.1% | ? | ? | -16.5% | -6.4%
COc1ccc2[nH]c3ccccc3c2c1 | -10.6% | 1.4% | -1.0% | 6.3% | -4.7% | -1.4%
CCCCCCN1CC(O)=C(c2nc3ccccc3[nH]2)C1=N | 4.5% | -5.5% | -1.8% | -0.6% | -2.4% | -24.9%
COc1ccc(C(CNC(=O)COc2ccc(F)cc2Cl)N2CCOCC2)cc1 (stereo unspecified) | 3.3% | 19.8% | ? | ? | 1.5% | -0.8%
COc1ccc(-n2nc3c(N4CCC(C(=O)NCc5ccco5)CC4)nnc(C)c3c2C)cc1 | 0.0% | ? | ? | ? | -7.6% | 4.3%
CCOC(=O)c1cc2c(=O)n3ccccc3nc2n(Cc2ccco2)c1=NC(=O)c1ccccc1OCC | -0.4% | ? | 18.4µM* | ? | 4.5% | -0.4%
c1ccc(Nc2ncnc3c2oc2ccccc23)cc1 | 0.1% | -13.7% | ? | 10.3µM* | -30.1% | 1.7%
O=C(O)CSc1cc(NS(=O)(=O)c2ccc(Br)cc2)c2ccccc2c1O | 20.6µM* | ? | 5.17µM* | 2.91µM* | -27.1% | 16.4µM*
CCN1CCCC1CNC(=O)c1cnn(-c2nccc(-c3ccc(C)o3)n2)c1C1CC1 (stereo unspecified) | . | . | -4.3% | 1.2% | . | .
CCN(/C(N)=N/c1nc(C)cc(C)n1)c1ccccc1 | 6.8% | 0.1% | 16.4µM* | -30.5% | -17.6% | -12.8%
